This is a sample that favours compounds with a hit; in the whole collection about 5.1% have one here.
PNC inhibitor: High Content Assay for Compounds that inhibit the Assembly of the Perinucleolar Compartment; PC3M PTB-GFP, PNC prevalence imaging, 16 h; stronger effect = lower value; actives 3.1% (n = 140,000); AID 2417, 2010; activity change (PNC), negative = inhibition, % at 10 µM;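 active means readout at or below -70, meaning at least 70% loss of cells showing the perinucleolar compartment, a nuclear body marking cancer cells; inconclusive means readout between -30 and a set limit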
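Compounds are pinned in duplicate onto adhered PC3M cells stably expressing GFP-tagged PTB and incubated 16 h at 37 C. Cells are then fixed, nuclei stained with Hoechst, and PNC-positive cells counted.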
KDM4E inh: qHTS Assay for Inhibitors of Human Jumonji Domain Containing 2E (JMJD2E); JMJD2E catalytic domain, FDH-coupled NADH fluorescence (FDH is formaldehyde dehydrogenase); actives 1.6% (n = 230,000); Potency, µM (series often up to 57.1 µM), usual class: inhibitors; Lysine-specific demethylase 4E (Homo sapiens), B2RXH2; active means well fitted inhibition curve with a large enough effect, not every such curve was filed as active; inconclusive means small, poorly fitted or top-dose-only effect, or another doubt; inactive means no such curve, though single readings can be large or run the other way; further: nearly all actives have a fitted effect of over 50% in size
Target sequence (B2RXH2 1-337 limits assumed): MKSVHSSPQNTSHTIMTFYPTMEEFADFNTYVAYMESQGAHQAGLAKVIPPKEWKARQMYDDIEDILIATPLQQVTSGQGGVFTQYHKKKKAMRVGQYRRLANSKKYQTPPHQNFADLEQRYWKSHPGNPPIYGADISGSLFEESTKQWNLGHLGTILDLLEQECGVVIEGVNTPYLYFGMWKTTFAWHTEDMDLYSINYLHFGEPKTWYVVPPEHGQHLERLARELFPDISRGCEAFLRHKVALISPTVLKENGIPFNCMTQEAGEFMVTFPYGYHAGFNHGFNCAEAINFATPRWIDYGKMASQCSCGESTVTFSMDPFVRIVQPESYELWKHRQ
Tau ThT inhib: qHTS for Inhibitors of Tau Fibril Formation, Thioflavin T Binding; recombinant tau K18 P301L, heparin-induced fibrillization, ThT fluorescence; Microtubule-associated protein tau (Homo sapiens), P10636; Potency, µM (doses to about 57.4 µM), most hits filed as inhibitors; AID 1460, 2008; actives 2.1% (n = 270,000); further: nearly all actives have a fitted effect of over 55% in size
Target sequence (P10636 561-689 P618L limits assumed): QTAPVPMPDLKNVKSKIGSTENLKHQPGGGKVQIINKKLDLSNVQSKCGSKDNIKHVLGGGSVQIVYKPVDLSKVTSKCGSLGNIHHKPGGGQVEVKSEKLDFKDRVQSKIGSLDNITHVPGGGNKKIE
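In this qHTS, human K18 P301L tau is incubated with compound and heparin for 6 hr at 37 C, and Thioflavin T fluorescence then reports fibril load.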
NPSR antagonist: qHTS Assay for Antagonists of the Neuropeptide S Receptor: cAMP Signal Transduction; CHO-NPSR cells, cAMP TR-FRET, antagonist mode; actives 1% (n = 220,000); AID 1461, 2008; Q6W5P4; Potency, µM (doses to about 38.3 µM), actives largely listed as inhibitors; further: nearly all actives have a fitted effect of over 50% in size
Tau fluor cs: Counterscreen qHTS for Inhibitors of Tau Fibril Formation, Fluorescence Polarization | Potency, µM (series often up to 57.7 µM) | AID 1463, 2008 | actives 0.93% (n = 280,000) | tau K18 P301L Alexa594 fluorescence, heparin fibrillization; further: nearly all actives have a fitted effect of over 55% in size
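Human tau K18 P301L (15 uM unlabeled, 0.24 uM Alexa 594-labeled) in 100 mM sodium acetate pH 7 with 20 uM heparin, 6 hr at 37 C. ThT 30 uM added, 1 hr ambient; Alexa 594 FP and total fluorescence read at 555/632 nm.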
Tau FP inhib: qHTS for Inhibitors of Tau Fibril Formation, Fluorescence Polarization; Microtubule-associated protein tau (Homo sapiens), P10636; K18 P301L tau heparin fibrillization, Alexa594 FP, 6 h; Potency, µM (top dose mostly 57.7 µM), actives largely listed as inhibitors; actives 0.39% (n = 280,000); AID 1468, 2008; further: nearly all actives have a fitted effect of over 55% in size
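Heparin (20 uM) drove fibril formation of recombinant tau K18 P301L, 15 uM unlabeled with 0.24 uM Alexa 594 label, for 6 hr at 37 C in 100 mM sodium acetate pH 7. Fluorescence polarization (555/632 nm) read 1 hr after 30 uM ThT.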
A number is an active result; - = inactive; ? = inconclusive; . = not tested or not shown; [ ] = dose if it differs, or a comment. Unless noted, the call rests on the fitted dose curve; in most records, active means well fitted curve in the direction sought with a large enough effect; inconclusive means small, poorly fitted or top-dose-only effect, or another doubt; inactive means no such curve, though single readings can be large; an effect the other way counts as inactive or inconclusive.

SMILES | PNC inhibitor | KDM4E inh | Tau ThT inhib | NPSR antagonist | Tau fluor cs | Tau FP inhib
Cc1cc(C)cc(Oc2nc3c(c(=O)n(C)c(=O)n3C)n2Cc2ccc(F)cc2)c1 | . | . | - | . | - | -
CCn1c(C)nc2cc(C(=O)N=Nc3c(O)[nH]c4c(C)cc(C)cc34)ccc21 | - | - | 7.1µM | - | - | -
CCOC(=O)C1=C(CC)Nc2ccccc2N=C1NC(=O)c1ccc(S(=O)(=O)N2CCCC2)cc1 | . | - | - | - | - | -
O=C1c2ccccc2NC2(CCCCC2)N1N=C1CCCCC1 | - | ? | - | - | - | -
c1cc(CNc2ccc(N3CCOCC3)cc2)ccn1 | - | ? | 22µM | - | ? | ?
Cc1nn2c(NC(C)C)c3c(nc2c1-c1ccccc1)CCC3 | . | ? | 28.2µM | ? | ? | ?
Cc1cc(Cl)c(S(=O)(=O)Nc2ccon2)cc1OCC(=O)NC1CCCCC1 | ? | - | - | - | - | -
CCOC(=O)c1nnc(-c2ccccc2)nc1Oc1ccccc1Cl | ? | - | 14.1µM | ? | ? | -
CC(C)c1ccc(S(=O)(=O)c2cn(CC(=O)Nc3ccc(F)cc3)c3ccccc3c2=O)cc1 | . | . | - | . | - | ?
CCC(=O)N(Cc1ccco1)c1nc(-c2cc(OC)ccc2OC)cs1 | -100.0 | - | - | - | - | -
CCCN(CCC)C(=O)Cn1c(=O)n(-c2cccc(OC)c2)c(=O)c2c3c(sc21)CCCC3 | . | . | - | . | - | -
Cc1ccc(NC(=S)/C(=C(\[O-])c2ccc(Cl)s2)[n+]2cccc(CO)c2)cc1C | . | - | ? | - | - | -
O=C(NCCc1ccccc1)c1c2c(nc3ccccc13)C(=O)N(C1CCCCC1)C2 | . | . | - | . | - | -
c1ccc(-c2nc3ccccc3nc2-c2ccccn2)nc1 | -85.6 | - | - | - | - | -
Cn1nc(-c2ccc(C(=O)O)cc2)c2ccccc2c1=O | - | - | - | - | - | -
COc1ccc(NC(=S)N(CCCN2CCC(C)CC2)Cc2cccs2)cc1 | . | - | - | - | - | -
O=S(=O)(Nc1ccc(Br)cc1F)c1ccc2nc(-c3ccccc3)[nH]c2c1 | . | . | ? | . | - | 14µM
Cc1cccc(NC(=S)N(CCN(C)C)Cc2cc3cccc(C)c3[nH]c2=O)c1 | -100 | - | - | - | - | -
O=c1/c(=C/c2ccccn2)sc2nc3ccccc3n12 | - | - | ? | - | - | ?
O=C1CCCCCC1C1(O)C(=O)Nc2ccc(Br)cc21 (stereo unspecified) | - | - | - | - | - | -
COc1cc2c(cc1OC)C(c1cc3cc4c(cc3[nH]c1=O)OCO4)N(C(=O)C1CC1)CC2 (stereo unspecified) | -100.0 | ? | - | - | - | -
CCOc1ccc(CCNC(=O)c2ccc3[nH]c(C)c(C)c3c2)cc1 | . | . | ? | . | 25.1µM[quencher] | -
C/C(=N/Nc1ccc([N+](=O)[O-])cc1)c1ccc(C)cc1C | . | - | 4.5µM | - | 10µM[quencher] | ?
COc1cccc(/C=N/NC(=O)C(=O)NCc2cccnc2)c1O | ? | 10µM | - | - | - | -
CCOc1ccccc1OCC(=O)Nc1ccc(S(=O)(=O)N(C)C)cc1 | -86 | - | - | - | - | -
Cc1ccccc1OCC(=O)Nc1nnc(S(=O)(=O)N2CCCCCC2)s1 | . | . | 3.16µM | . | - | -
COc1ccc2nc(SCC(=O)Nc3ccc4c(c3)OCCO4)[nH]c2c1 | - | - | ? | - | - | -
O=C(Nc1ccc(S(=O)(=O)NCc2ccccc2)cc1)Nc1ccc2c(c1)OCO2 | - | - | ? | - | 3.98µM[quencher] | ?
CCN(CC)c1ccc(NC(=O)Cn2nc(C)n3cccc3c2=O)c(C)c1 | . | . | ? | . | - | ?
